# Reference: the supplement of paper PMC8728848
# Many of the other results were omitted from the sample, so the strongest signals are more common in it than they were.
# B1: Mannose Binding Protein (Lactobacillus plantarum) (protein)
# chain: AERSEAALTHVDKDNFLKYFSLNGSATYDAKTGIVTITPNQNNQVGNFSLTSKIDMNKSFTLTGQVNLGSNPNGADGIGFAFHSGNTTDVGNAGGNLGIGGLQDAIGFKLDTWFNSYQAPSSDKNGSEISSTNSNGFGWNGDSANAPYGTFVKTSNQEISTANGSKVQRWWAQDTGESQALSKADIDGNFHDFVVNYDGATRTLTVSYTQASGKVLTWKTTVASSYQAMAMVVSASTGAAKNLQQFKLTSFDFQEAATVNVKYVDTTGHQLAQG
# Assays:
# Test in all cases: glycan array binding signal (z-score within array); higher = stronger binding
# Conditions in all cases: glycan notation: IUPAC condensed, linker removed
# [1] = biological target: Fuc(a1-2)Gal(b1-3)[Fuc(a1-4)]GlcNAc
# Method in brief: (§1)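 Glycan array binding is given as a within-array Z-score, which can be read as non-binding when negative. The arrays, 3228 of them, came from the Consortium for Functional Glycomics database and were retained only where the protein sequence was available. Z-scores were averaged across arrays of the same protein sequence at different concentrations or buffers and across linkers.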
# Fuc(a1-2)Gal(b1-4)GlcNAc = biological target: Fuc(a1-2)Gal(b1-4)GlcNAc
# Method in brief: as §1
# [2] = biological target: Fuc(a1-2)Gal(b1-4)GlcNAc(b1-2)Man(a1-6)[Gal(b1-4)GlcNAc(b1-2)Man(a1-3)]Man(b1-4)GlcNAc(b1-4)GlcNAc
# Method in brief: as §1
# [3] = biological target: Fuc(a1-2)Gal(b1-4)GlcNAc(b1-3)Gal(b1-4)GlcNAc
# Method in brief: as §1
# [4] = biological target: Fuc(a1-2)[Gal(a1-3)]Gal(b1-3)GlcNAc
# Method in brief: as §1
# Fuc(a1-3)GlcNAc = biological target: Fuc(a1-3)GlcNAc
# Method in brief: as §1
# [5] = biological target: Fuc(a1-3)[Gal(b1-4)]GlcNAc(b1-4)Gal(b1-4)[Fuc(a1-3)]GlcNAc(b1-4)Gal(b1-4)[Fuc(a1-3)]GlcNAc
# Method in brief: as §1
# Gal(a1-3)Gal(b1-4)Glc = biological target: Gal(a1-3)Gal(b1-4)Glc
# Method in brief: as §1
# [6] = biological target: Gal(a1-3)[Gal(a1-4)]Gal(b1-4)GlcNAc
# Method in brief: as §1
# Gal(b1-4)Glc = biological target: Gal(b1-4)Glc
# Method in brief: as §1
# [7] = biological target: Gal(b1-4)GlcNAc(b1-6)Gal(b1-4)GlcNAc
# Method in brief: as §1
# Gal6S(b1-4)Glc = biological target: Gal6S(b1-4)Glc
# Method in brief: as §1
# [8] = biological target: GalNAc(b1-3)Gal(a1-4)Gal(b1-4)GlcNAc
# Method in brief: as §1
# GalNAc(b1-3)GalNAc = biological target: GalNAc(b1-3)GalNAc
# Method in brief: as §1
# [9] = biological target: GlcNAc(a1-6)Gal(b1-4)GlcNAc
# Method in brief: as §1
# Man(a1-2)Man(a1-3)Man = biological target: Man(a1-2)Man(a1-3)Man
# Method in brief: as §1
# [10] = biological target: Man(a1-2)Man(a1-3)[Man(a1-6)]Man(a1-6)[Man(a1-2)Man(a1-3)]Man(b1-4)GlcNAc(b1-4)GlcNAc
# Method in brief: as §1
# [11] = biological target: Man(a1-3)[Man(a1-6)]Man(a1-6)[Man(a1-3)]Man
# Method in brief: as §1
# [12] = biological target: Neu5Ac(a2-3)Gal(b1-3)GlcNAc(b1-3)Gal(b1-3)GlcNAc
# Method in brief: as §1
# [13] = biological target: Neu5Ac(a2-3)Gal(b1-3)GlcNAc6S
# Method in brief: as §1
# [14] = biological target: Neu5Ac(a2-6)Gal(b1-4)GlcNAc(b1-2)Man(a1-3)[GlcNAc(b1-2)Man(a1-6)]Man(b1-4)GlcNAc(b1-4)GlcNAc
# Method in brief: as §1
# [15] = biological target: Neu5Ac(a2-6)Gal(b1-4)GlcNAc(b1-2)Man(a1-3)[Neu5Ac(a2-6)Gal(b1-4)GlcNAc(b1-2)Man(a1-6)]Man(b1-4)GlcNAc(b1-4)GlcNAc
# Method in brief: as §1
# [16] = biological target: Neu5Gc(a2-3)Gal(b1-3)GlcNAc
# Method in brief: as §1
# [17] = biological target: Neu5Gc(b2-6)Gal(b1-4)GlcNAc
# Method in brief: as §1
binder,measurement,setting,value
B1,glycan array binding signal (z-score),[1],-0.167
same,glycan array binding signal (z-score),Fuc(a1-2)Gal(b1-4)GlcNAc,-0.102
same,glycan array binding signal (z-score),[2],-0.749
same,glycan array binding signal (z-score),[3],-0.358
same,glycan array binding signal (z-score),[4],-0.696
same,glycan array binding signal (z-score),Fuc(a1-3)GlcNAc,-0.141
same,glycan array binding signal (z-score),[5],-0.071
same,glycan array binding signal (z-score),Gal(a1-3)Gal(b1-4)Glc,13.6
same,glycan array binding signal (z-score),[6],-0.551
same,glycan array binding signal (z-score),Gal(b1-4)Glc,-0.319
same,glycan array binding signal (z-score),[7],-0.654
same,glycan array binding signal (z-score),Gal6S(b1-4)Glc,0.521
same,glycan array binding signal (z-score),[8],4.17
same,glycan array binding signal (z-score),GalNAc(b1-3)GalNAc,2.15
same,glycan array binding signal (z-score),[9],-0.056
same,glycan array binding signal (z-score),Man(a1-2)Man(a1-3)Man,3.36
same,glycan array binding signal (z-score),[10],0.227
same,glycan array binding signal (z-score),[11],1.77
same,glycan array binding signal (z-score),[12],-0.526
same,glycan array binding signal (z-score),[13],-0.327
same,glycan array binding signal (z-score),[14],-0.444
same,glycan array binding signal (z-score),[15],-0.324
same,glycan array binding signal (z-score),[16],-0.785
same,glycan array binding signal (z-score),[17],1.04
